Screens (PubChem BioAssay)
Compounds with a hit are over-represented: about 2.5% of the library has one in this group of screens.
CASP6 VEID inh: caspase-6 (human) enzyme inhibition. inhibition, % at 12.5 µM. AID 686996. P55212. actives 0.53% (n = 350,000). purified caspase-6, Z-VEID-R110 cleavage fluorescence;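 active means mean inhibition across replicates at least about 35%, with every replicate also reaching that limit, limit read from the data; inconclusive means only one of the two criteria met; inactive means neither criterion met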;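 further: 0% = median of neutral control wells and 100% = no fluorescence left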
rRNA inh HTS: selective bacterial rRNA inhibition in E. coli | AID 720706 | GFP signal change (wild-type ribosome), % (test concentration not listed) | E. coli WT GFP vs humanized-ribosome RFP mutants, fluorescence, 24 h; active compounds read low; DMSO median 0, no signal -100 | actives 1.6% (n = 350,000);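 active means significant combined selectivity score with lowered wild-type GFP, culture density cut under 30%, mutant RFP and density less affected; inactive means any of these conditions unmet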
NSD2 HMT inh: inhibitors of human histone methyltransferase NSD2 | actives 0.54% (n = 310,000) | inhibition, % at 12.5 µM | NSD2 peptide methylation, AlphaScreen, 120 min; in the data active means inhibition above about 50%
MLL AF4-AF9 inh: blocks AF4 peptide binding to human AF9 | P42568 | AlphaScreen, biotin-AF4 peptide binding to FLAG-AF9 | inhibition, % at 10 µM | actives 0.47% (n = 350,000) | AID 651704;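 active means every replicate reaching a set inhibition limit, whatever the replicate mean, cut at about 25% in these data; inconclusive means mean inhibition reaches that limit but some replicates miss it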;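 further: 0% = plate neutral control median and 100% = total signal loss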
Target sequence (P42568 whole entry, looked up): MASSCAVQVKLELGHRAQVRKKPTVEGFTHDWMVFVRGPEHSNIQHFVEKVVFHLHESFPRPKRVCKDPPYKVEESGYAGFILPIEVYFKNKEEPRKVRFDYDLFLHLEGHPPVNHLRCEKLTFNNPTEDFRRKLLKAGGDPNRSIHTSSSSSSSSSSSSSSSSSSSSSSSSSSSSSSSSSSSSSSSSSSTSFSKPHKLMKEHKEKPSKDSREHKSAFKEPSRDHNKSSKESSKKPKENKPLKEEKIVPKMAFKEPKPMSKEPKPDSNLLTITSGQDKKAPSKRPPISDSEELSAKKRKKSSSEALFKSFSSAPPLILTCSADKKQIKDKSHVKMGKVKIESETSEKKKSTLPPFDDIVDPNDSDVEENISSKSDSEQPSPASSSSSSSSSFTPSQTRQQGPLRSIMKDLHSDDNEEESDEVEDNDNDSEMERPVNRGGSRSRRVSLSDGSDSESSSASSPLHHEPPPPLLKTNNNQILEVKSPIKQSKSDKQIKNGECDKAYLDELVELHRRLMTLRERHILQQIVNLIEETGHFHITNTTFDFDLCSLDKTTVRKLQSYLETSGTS
RAD52 anneal inh: RAD52 (human) annealing inhibition | actives 0.46% (n = 360,000) | AID 651710 | P43351 | inhibition, % at 18.7 µM | recombinant RAD52 DNA annealing, FRET fluorescence;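 active means every replicate showing at least 50% inhibition; inconclusive means mean inhibition at least 50% but not in every replicate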
* marks the source's active call; other numbers are inactive results; u = inconclusive; x = not tested or not shown; ! = not confirmed by another sample.

SMILES	CASP6 VEID inh	rRNA inh HTS	NSD2 HMT inh	MLL AF4-AF9 inh	RAD52 anneal inh
C[C@@H]1CCCCO[C@@H](CN(C)CC2CCCCC2)[C@H](C)CN([C@@H](C)CO)C(=O)c2cc(N(C)C)ccc2O1	0	-2	x	37*	-4
C[C@@H]1CN([C@@H](C)CO)C(=O)c2cc(C#CCN(C)C)cnc2O[C@H]1CN(C)Cc1ccc(-c2ccccc2)cc1	-25	3	x	34*!	10
O=C(Nc1nccs1)C1CC=CCC1 (centres undefined)	2	24	-2	-1	1
Cc1cc(/C=N/N2CCN(C)CC2)c(C)n1-c1ccc(Cl)cc1	-25	3	7	48*	18
CC1(C(=O)NNC(=O)c2ccc(=O)oc2)CC1Br (centres undefined)	42*	12	7	-1	-308
CCN(CC)CCN(C(=O)c1ccccc1OC)c1nc2ccc(F)cc2s1	6	-22*	7	12	-11
O=C(Cc1ccc(Br)cc1)NCCc1ccc(F)cc1	0	-7	-3	-1	-5
O=C(Cc1cccc2ccccc12)Nc1ccccc1F	x	x	-2	x	x
O=C(Nc1ccc(F)cc1)c1ccc(CSc2ccccc2)o1	2	-52	0	-2	-20
O=C(CN1CCN(Cc2ccccc2)CC1)NCC1COc2ccccc2O1 (centres undefined)	1	9	5	x	-2
CCOC(=O)c1ccc2ncc(C(=O)OCC)c(Nc3ccc(N4CCOCC4)cc3)c2c1	2	-11	8	26*	-3
C/C=C/c1cnc2c(c1)C(=O)N([C@@H](C)CO)C[C@H](C)[C@@H](CN(C)C(=O)Cc1ccccn1)O2	1	3	x	-2	-2
O=C(C[C@H]1C[C@@H]2c3cc(NC(=O)c4ccc5c(c4)OCO5)ccc3O[C@@H]2[C@@H](CO)O1)NCC(F)(F)F	-2	-2	x	-1	7
COc1ccc(NC(=O)Nc2ccc3c(c2)C(=O)N([C@H](C)CO)C[C@@H](C)[C@H](CN(C)Cc2ccccc2)OCCCC[C@H](C)O3)cc1	1	1	x	8	59*
CC1(C(=O)NNC(=O)C2CCCCC2)CC1(Cl)Cl (centres undefined)	2	-27*	-3	-2	-18
C[C@@H]1CN([C@@H](C)CO)C(=O)Cc2cc(NS(=O)(=O)c3cccs3)ccc2O[C@H]1CN(C)Cc1ccc(Cl)c(Cl)c1	-2	-3	x	6	51*
CC(=O)NC(=S)Nc1sc2c(c1C(N)=O)CCC(C)C2 (centres undefined)	4	-28*	1	1	0
COc1ccccc1-c1ccc(C2[C@@H]3CN(S(=O)(=O)c4ccccc4)C[C@H]2N3)cc1 (some centres undefined)	x	-55	x	x	55*
CCCN(C)C[C@@H]1Oc2cc(-c3cccc(F)c3)ccc2S(=O)(=O)N([C@@H](C)CO)C[C@@H]1C	x	-4	x	x	x
CC(=O)Nc1ccc2[nH]ccc2c1	1	4	x	0	-7
Nc1nc(N)c(C=Nc2ccc(Br)cc2)c(Nc2ccc(Br)cc2)n1	-1	-25*	1	-9	-12
C[C@@H]1CN([C@H](C)CO)C(=O)c2cc(Br)cnc2O[C@H]1CN(C)CC1CCCC1	62*	6	x	-3	1
CN1C(=O)c2cc(NC(=O)Nc3ccccc3)ccc2OC[C@H]2O[C@H](CC(=O)O)CC[C@H]21	x	-1	x	-2	-8
CC(=O)N1CCN(c2ccc(NCc3ccc(C)s3)cc2)CC1	0	0	x	27*	5
O=C(Nc1cccc(Cl)c1)N1[C@@H]2CNC[C@H]1C2c1ccc(-c2ccccc2)cc1 (some centres undefined)	-2	-60	x	-7	53*
SMILES	CASP6 VEID inh	rRNA inh HTS	NSD2 HMT inh	MLL AF4-AF9 inh	RAD52 anneal inh
Cc1nc(SCC(=O)NCCc2ccc(Cl)cc2)nc(C)c1C	-2	-28*	-1	-8	-13
Cn1c(=O)c([N+](=O)[O-])c(N2CCSCC2)c2ccccc21	0	16	1	-1	-4
Cc1csc2nc3cc(C(N)=O)ccc3c(=O)n12	1	3	x	55*	-11
O=C(Nc1cccnc1)c1ccc(CSc2ccccc2)cc1	1	-3	-2	2	-6
C[C@@H]1COCn2nncc2CC[C@H](Cc2ccccc2)C(=O)N1	x	4	x	x	x
CC(=O)NC1=C(N(C)C2CCS(=O)(=O)C2)C(=O)c2ccccc2C1=O (centres undefined)	31	7	107*	-1	3
NC(=S)Nc1cccc2cnccc12	x	x	-1	x	x
Cc1cccc2nc(-c3cccnc3)c(Nc3ccccc3)n12	1	-36*	1	4	-10
O=C(Nc1ccc(N2CCCCC2)cc1)c1ccc([N+](=O)[O-])o1	11	-4	3	9	-17
COc1ccccc1/C=C\C(=O)NCC(=O)N/N=C/c1ccc(O)cc1O	6	-29*	x	3	-3
O=C(NCC1COc2ccccc2O1)c1ccc(NC(=O)c2cccc(F)c2F)cc1 (centres undefined)	x	x	-5	x	x
O=C(O)c1sc(C(=O)O)c(-c2ccccc2)c1-c1ccccc1	2	3	1	-1	-7
O=C(C[C@@H]1CC[C@H]2[C@@H](COC[C@@H](O)CN2S(=O)(=O)c2ccc(F)cc2)O1)NCC1CCCCC1	-2	-2	x	31*	70*
COc1ccc2nc(/N=C\N(C)C)sc2c1	x	x	-1	x	x
C[C@H]1CN([C@@H](C)CO)C(=O)c2c(c3ccccc3n2C)-c2ccccc2CO[C@H]1CN(C)S(=O)(=O)c1cn(C)cn1	1	-3	x	-2	4
CO[C@H]1CC[C@H]2CCN(C)C(=O)[C@@H](C)[C@H](OC)CN(C)C(=O)c3cccc(C#N)c3OC[C@@H]1O2	-2	6	x	4	-2
COc1ccc(C(CCN2CCCCC2)c2c(OC)cc(OC)c3c(-c4ccccc4)cc(=O)oc23)cc1 (centres undefined)	x	-27	x	19	34
COc1ccccc1NC(=O)N1CCCCN2[C@H](CO)[C@@H](c3ccc(C#CC4CC4)cc3)[C@H]2C1	2	x	x	25*	48
c1ccc(-c2cn(-c3ccccc3)c3[n+]2CCS3)cc1	2	-10	-1	-1	-1
O=C(/C=C\Nc1ccc(S(=O)(=O)Nc2ncccn2)cc1)c1cccc2ccccc12	4	-20*	22	-3	-23
C[C@@H]1CN(C)C(=O)c2cccc(N)c2O[C@H]1CN(C)S(C)(=O)=O	x	-1	x	x	x
COc1ccc(OC)c(NC(=O)Nc2ccc(O)c3ccccc23)c1	54*	x	6	2	0
